This is a sample that favours compounds with a hit; in the whole collection about 6.2% have one here.
HT1080 IDH1KD tx – HT-1080 IDH1 knockdown cell toxicity (counter line); HT-1080 IDH1 knockdown viability, ATP luminescence, 48 h; Potency, µM (top dose mostly 46.1 µM), for inactives: at the top dose activity, negative = toxicity, most hits filed as cytotoxic; hit rate 2% among 360,000;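 further: 0% = DMSO wells and -100% = cell-free medium wells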
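% activity derives from luminescence (CellTiter-Glo), normalised to DMSO and no-cell wells. HT-1080-IDH1KD cells, 750/well, had 48 h compound exposure at 37 °C.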
HT1080NT lethal – kills 2HG-producing HT-1080-NT fibrosarcoma cells; HT-1080-NT fibrosarcoma viability, CellTiter-Glo ATP luminescence, 48 h; Potency, µM (series often up to 46.1 µM), for inactives: top-dose activity, negative = less viability, hits mostly cytotoxic; hit rate 1.6% among 360,000;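 further: NT is the 2HG producing partner of a matched IDH1 knockdown line; 0% = DMSO-treated cells and -100% = media-only wells without cells; nearly all actives have a fitted effect of over 55% in size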
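Compounds were tested in concentration-response format on HT-1080-NT cells for 48 hours at 37 degrees C. Cell viability came from CellTiter-Glo luminescence; curves were classified by r2, response magnitude and activity.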
KB-V1 cytotox – kills drug-selected multidrug resistant KB-V1 cells; Potency, µM (series often up to 46.1 µM), actives largely listed as cytotoxic; KB-V1 MDR cells viability, CellTiter-Glo, 72 h; hit rate 3.4% among 400,000; AID 1347076; further: on the % scale 0 is the no-effect control and ±100 the full control effect; nearly all actives have a fitted effect of over 60% in size
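Drug-selected KB-V1 cells, grown in DMEM lacking phenol red with 10% FBS, receive compound titrations; after three days at 37 degrees C, surviving cell ATP is quantified by CellTiter-Glo luminescence and responses normalized and curve-fitted.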
KB-3-1 tox – kills parental KB-3-1 adenocarcinoma cells; KB-3-1 viability, CellTiter-Glo ATP luminescence, 72 h; hit rate 1.4% among 400,000; AID 1347075; Potency, µM (top dose mostly 46.1 µM), most hits filed as cytotoxic; further: on the % scale 0 is the no-effect control and ±100 the full control effect; nearly all actives have a fitted effect of over 60% in size
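Parental KB-3-1 viability, qHTS format: 72 h compound exposure, 37 °C; CellTiter-Glo; media-only wells and DMSO plates as controls; concentration-effect fits on corrected data.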
ATXN2 expr inh – reduces ATXN2 reporter expression in HEK-293 cells. hit rate 0.72% among 360,000. Potency, µM (series often up to 57 µM), for the others: at the top dose activity change, negative = inhibition, actives largely listed as inhibitors. HEK-293 ATXN2-luciferase reporter, luminescence, 24 h. AID 1745845; further: on the % scale 0 is the no-effect control and ±100 the full control effect; nearly all actives have a fitted effect of over 55% in size
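ATXN2-luciferase reporter cells (luciferase flanked by upstream and downstream ATXN2 gene portions) were treated 24 h at 37 °C with compounds at up to 57 uM. SteadyGlo luminescence gave expression; GF-AFC fluorescence gave viability.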
S2 tox – viability counter-screen for ATXN expression inhibitors; Potency, µM (titrated, usually from 56.7 µM), most hits filed as cytotoxic; hit rate 0.49% among 400,000; AID 651635; S2 cells (HEK-293 line with an ATXN2-luciferase reporter) viability, CellTiter-Fluor protease fluorescence, 24 h; further: nearly all actives have a fitted effect of over 40% in size
Numbers without * were called inactive; i = inactive; ? = inconclusive; / = no result shown; ! = not active in a repeat; [ ] = remark or other dose. The call rests on the fitted dose curve; in most records, active means well fitted curve in the direction sought with a large enough effect; inconclusive means small, poorly fitted or top-dose-only effect, or another doubt; inactive means no such curve, though single readings can be large; an effect the other way counts as inactive or inconclusive. Potency means the concentration at half of the fitted maximal effect.

SMILES | HT1080 IDH1KD tx | HT1080NT lethal | KB-V1 cytotox | KB-3-1 tox | ATXN2 expr inh | S2 tox
OC(c1ccccc1)(c1ccccc1)C1CCN(CCCOc2cccc(OC(F)(F)F)c2)CC1 | 16µM* | 18µM* | i | ? | ? | /
COc1cccc(CN2C(=O)C3(SCC(=O)N3c3ccc(C)c(Cl)c3)c3ccccc32)c1 (centres undefined) | / | / | 13µM* | 13µM* | 12% | i
COCCNC(=S)N/N=C(\C)c1ccc(O)cc1 | -12% | -2% | i | i | -6% | i
Cc1c(NC(=O)Nc2ccccc2C(F)(F)F)sc2nc3n(c(=O)c12)CCC(C)CC3 (centres undefined) | / | / | ? | i | -1% | i
CCc1noc(C)c1C(=O)Nc1nc2ccc(S(C)(=O)=O)cc2s1 | 1% | -5% | i | i | 9% | i
CC1CN(S(=O)(=O)c2cccc(C(=O)OCCOc3ccccc3)c2)CC(C)O1 (centres undefined) | -8% | -2% | 12µM* | i | -4% | i
CCCCCCC[N+](CC)(CC)CCCCc1ccc(Cl)cc1 | 6.5µM* | 6.5µM* | i | ? | 22µM*! | ?
C=CCN(C(=O)c1cccc(S(=O)(=O)N2CCN(C)CC2)c1)c1nc(-c2ccccc2)cs1 | ? | 23µM* | i | ? | -24% | i
O=C(NC(=S)Nc1ccccc1N1CCCCC1)c1ccc(-c2cccc([N+](=O)[O-])c2)o1 | 12% | 4% | i | i | -2% | i
O=C(Nc1cccc(Cl)c1)c1c(NC(=O)C(F)(F)F)sc2c1CCCC2 | / | / | 12µM* | ? | -45% | ?
Cc1nc2c(-c3ccccc3)c(C)nn2c(C)c1CCC(=O)N1CCN(c2ccc(F)cc2)CC1 | / | / | i | i | 9% | i
CC(C)(C)NC(=O)C(c1ccco1)N(C(=O)c1csnn1)c1ccccc1 (centres undefined) | 9% | -3% | 15µM* | i | 0% | i
Cc1ccc2c(=O)cc(C(=O)Nc3c(C(=O)c4ccc(F)cc4)oc4ccccc34)oc2c1C | / | / | ? | i | -2% | i
COc1ccc(-n2c(SCC(=O)Nc3ccc([N+](=O)[O-])cc3OC)nc3ccccc32)cc1 | 0% | -2% | i | i | -10% | i
COc1nc(-c2ccccc2)cc(-c2ccc3c(c2)OCO3)c1C#N | -14% | ? | i | 1.8µM* | 0% | i
Cc1ccc(NC(=O)c2ccc(OCC3CCCO3)cc2)cc1 (centres undefined) | 7% | 2% | 21µM* | i | 68% | i
Cc1cc(C)cc(NC(c2cccc(Cl)c2)c2nnc(-c3ccccc3)o2)c1 (centres undefined) | / | / | i | i | -5% | i
O=C(CCC1N=C2c3ccccc3N=C(SCC(=O)Nc3ccccc3F)N2C1=O)NCc1ccccc1 (centres undefined) | / | / | ? | i | 7% | i
O=C(NCc1ccco1)C1CC(c2cc(C(F)(F)F)cc(C(F)(F)F)c2)=NO1 (centres undefined) | 2.6µM* | 5.8µM* | 10µM* | 4.1µM* | -7% | i
Cc1ccc(C)c(Cn2c(=O)n(-c3ccccc3)c(=O)c3c4c(sc32)CCCC4)c1 | / | / | i | i | 15% | i
Clc1nc(Nc2ccc(N3CCOCC3)cc2)c2ccccc2n1 | 0% | 0% | ? | i | -27% | i
Cn1c(=O)c2c(-c3ccc(Cl)cc3)ccnc2n(C)c1=O | / | / | i | i | 0% | i
COc1cc(C(=O)Nc2cc(C)c(O)c(-c3nc4cc(Cl)ccc4o3)c2)cc(OC)c1OC | / | / | i | 7.3µM* | -21% | i
COc1ccc(C2Nc3ccccc3C(=O)N2c2cccc3ccccc23)cc1COc1c(C)cccc1C (centres undefined) | / | / | i | 13µM* | / | /
COc1cccc(N2CCN(C(=O)c3cccc(NC(=O)c4nsc5ccccc45)c3)CC2)c1 | / | / | i | i | -17% | ?
SMILES | HT1080 IDH1KD tx | HT1080NT lethal | KB-V1 cytotox | KB-3-1 tox | ATXN2 expr inh | S2 tox
CCn1c(/C=C/c2c(C)n(CC)c3ccccc23)nc2ccccc2c1=O | 15% | 11% | 1.6µM* | i | 2% | ?
Cc1ccc2c(CC(=O)N3CCOc4ccc(CN5CCOCC5)cc4C3)cc(=O)oc2c1 | / | / | / | / | / | i
CNC[C@H](Cc1ccccc1)NC[C@@H](Cc1cccc2ccccc12)NCCc1ccc(C)cc1 | ? | ? | ? | 7.3µM* | ? | ?
CCOC(=O)c1ccccc1NC(=O)N1CCN(Cc2cc(=O)n3nc(-c4ccccc4)sc3n2)CC1 | / | / | ? | i | 3% | i
O=C(c1ccc(Br)cc1)N(Cc1nc2ccccc2c(=O)[nH]1)C1CCCC1 | 23µM* | ? | ? | 16µM* | -33% | i
COc1cc(C2C3=C(COC3=O)Oc3cc4c(cc32)OCO4)ccc1OC(C)=O (centres undefined) | 5.8µM* | ? | 2.1µM* | 0.82µM* | 12% | ?
Cc1ccc(-n2ncc3c(=O)n(CC(=O)N4CCN(c5ccccc5F)CC4)cnc32)cc1C | -7% | -1% | i | i | 5% | i
COC(=O)CC1C(=O)NCCN1C(=O)CN1Cc2ccccc2OC(c2ccccc2)C1 (centres undefined) | / | / | / | / | / | i
CN(C)S(=O)(=O)c1ccc(Cl)c(NC(=O)CSc2nc3c(cc2C#N)C(=O)CCC3)c1 | -6% | 10% | 10µM* | i | -1% | i
CN(C)c1ccc(CNC(=O)C2(C)Cc3c(-c4ccccc4)ccnc3O2)cc1 (centres undefined) | ? | ? | ? | ? | -21% | ?
CCc1cccc(NC(=O)CCS(=O)(=O)c2ccc(C)cc2)c1 | / | / | i | i | / | /
COC(=O)c1ccc(OC)c(CSc2nnc(COc3ccccc3)o2)c1 | ? | -2% | 21µM* | i | -13% | i
CCCCn1c(O)c(N=NC(=O)c2ccco2)c2ccccc21 | -8% | -11% | 16µM* | i | 20% | i
COc1cc(C2CC(=O)Nc3n[nH]c(-c4ccccc4)c32)cc(OC)c1OC (centres undefined) | ? | ? | i | 21µM* | 2% | ?
Cc1ccc(NC(=O)c2cc(=O)c3ccccc3o2)cc1S(=O)(=O)N1CCCCC1 | ? | -24% | 9.2µM* | ? | -39% | i
Cc1ccccc1-c1cc(C(=O)Nc2sc(C)c(C)c2C(N)=O)c2ccccc2n1 | ? | ? | 16µM* | i | ? | ?
